In all, about 48,000 compounds went through this assay and about 13,000 (27%) showed an effect of 50% or more. Some of the results follow.
system: Wolbachia pipientis; assay: Anti-Wolbachia Cell-Based Screen; format: functional; set-up: scale not given: in the data most compounds retested in dose-response had high values; details: 5 µM

Row | SMILES | Percent Effect [%]
1 | Cc1cc(CNCc2c(C)nn(C)c2N2CCOCC2)no1 | -8.986
2 | CCCn1cnnc1-c1nc2c([nH]1)CC(c1ccc(Cl)cc1)CNC2=O (stereo unspecified) | 14.47
3 | CN(C)CCNC(=O)CC1CCN(c2cccnn2)CC1 | 87.97
4 | Cc1nc(C2CCCNC2)cc(N2CCc3nc(N)sc3C2)n1 (stereo unspecified) | -10.94
5 | NS(=O)(=O)c1ccc(F)c(C(=O)NCCSc2ccccn2)c1 | 2.11
6 | CCc1cc(C(=O)N2CCC(Nc3ccc(C)nn3)CC2)sc1C | -9.138
7 | CNCc1cc(F)ccc1Oc1ccc(F)cc1F | 116
8 | COC1CCN(C(=O)c2cc(-c3ccc(Cl)cc3)on2)CC1 | 1.194
9 | COc1cccc(N2CC3(CCN(c4cc(OC)ncn4)C3)CC2=O)c1 (stereo unspecified) | -36.15
10 | CCSc1nc(N)c(NC(=O)c2ccc(OC)c(OC)c2)c(=O)[nH]1 | -7.588
11 | Cc1nc2c(c(=O)[nH]1)CN(Cc1ccc3c(c1)CCCN3C)CC2 | 56.56
12 | CSCCCNc1nccc(-c2cc(C(=O)O)ccn2)n1 | -11.9
13 | COCC1CC2(CCN(Cc3cccnc3)CC2)CN1c1ncccn1.O=C(O)C(F)(F)F.O=C(O)C(F)(F)F.O=C(O)C(F)(F)F (stereo unspecified) | -11.87
14 | Cc1ccccc1N1CC2(CCN(c3nncs3)C2)CC1=O (stereo unspecified) | 115.5
15 | COCCN1CCO[C@@H]2CN(Cc3ccc(C)s3)C[C@@H]2C1.O=C(O)C(F)(F)F.O=C(O)C(F)(F)F | -5.835
16 | O=C(CCN1CCCC1)N1CC[C@@H](c2ccc3ccccc3c2)[C@H](O)C1 | -4.226
17 | CC(C)(C)c1cnc(CN2CCC(NC(=O)NC3CCCCC3)CC2)o1 | -3.337
18 | O=S(=O)(c1cccc(F)c1)N1C[C@@H]2CC[C@H](C1)N(Cc1ccccc1)C2 | 7.587
19 | Cn1nc(C2CCNC2)c2c(C(=O)NC3CC3)cc(C3CC3)nc21 (stereo unspecified) | 110
20 | CN(C)CCNCC1COCc2c(-c3ccnn3C)nnn2C1 (stereo unspecified) | 97.42
21 | COCCOc1cccc(CNCC2CN(C)CCO2)c1 (stereo unspecified) | 121.8

Row | SMILES | Percent Effect [%]
22 | CSCC(=O)N1CCOC(c2nc(C(C)(C)C)n[nH]2)C1 (stereo unspecified) | 103.9
23 | CCn1nc(C)c(C(=O)N2C[C@@H](CN(C)CCOC)[C@@H](CO)C2)c1C | 114
24 | Cn1nccc1C1CCN(CC(O)c2cccc(F)c2)CC1 (stereo unspecified) | -0.7122
25 | Cc1cc(N2CCSCC2)ccc1NC(=O)N(CCO)C1CC1 | -6.894
26 | CN(CC(=O)Nc1cc(C(F)(F)F)c[nH]c1=O)Cc1ccccc1 | -11.84
27 | O=C(NCCC(O)c1ccco1)c1ccco1 (stereo unspecified) | -7.433
28 | O=C1NCCCc2[nH]c(Cc3cccc(Cl)c3)nc21 | -5.245
29 | COCCN(c1ccncc1)S(=O)(=O)c1cc(C)cc(F)c1 | -2.462
30 | c1cnc(N2C[C@H](OCC3CCOCC3)[C@H]3COC[C@H]32)nc1 | -13.81
31 | COC(C)(C)CC(C)NC(=O)NC1CCN(Cc2ccccn2)CC1 (stereo unspecified) | 2.912
32 | CCSCCNC(=O)c1cnc(-c2ccccc2)nc1O | -4.027
33 | CSc1ncccc1C(=O)N(C)CCc1scnc1C | 0.9599
34 | COc1cccc(CNC(=O)C(C)n2ccnc2C(C)C)c1OC (stereo unspecified) | -21
35 | CCC(CO)N(CC=C(C)C)Cc1ccsc1 (stereo unspecified) | -1.911
36 | O=C(c1cccnc1)N1CCCC(c2cc(C(F)F)n3ncnc3n2)C1 (stereo unspecified) | 1.815
37 | Cc1c(C(=O)NC(C)CC(=O)c2cccs2)cnn1C (stereo unspecified) | 85.26
38 | CCOCCCNc1nc(O)cc(C2CC(=O)N(C)C2)n1 (stereo unspecified) | -9.932
39 | CCOCC(O)CN1CCN(C(=O)c2ccc(N(C)C)nc2)CC1 (stereo unspecified) | -21.06
40 | Cc1nc2ccccc2nc1CN(C)CC1CCCN1c1cccnn1 (stereo unspecified) | 5.031
41 | CCc1cnccc1C(=O)NC1CCN(Cc2ccccc2F)CC1 | 94.68
42 | CN1CCC(N(C)C(=O)c2cnc3c(cnn3C3CCCC3)c2)CC1 | 105.6

Row | SMILES | Percent Effect [%]
43 | CCCC(=O)N(CCCN1CCOCC1)c1nc2c(F)cccc2s1.Cl | 33.03
44 | CNC(=O)[C@@]12CCC3(CCNCC3)[C@@H]1CN(S(C)(=O)=O)C2 | 151.6
45 | CC(C)=CCC/C(C)=C/CC(C)(C)CNCc1ccco1 | -15.73
46 | FC(F)(F)c1cc(C2CCN(c3cnccn3)CC2)n2ccnc2n1 | 100.9
47 | Cn1ccnc1CN1CCN2C[C@H](Oc3cccc(F)c3)C[C@H]2C1.O=C(O)C(F)(F)F.O=C(O)C(F)(F)F | 5.075
48 | Cc1noc(C)c1CN1CCC2(CC1)CCN(C(=O)c1cscn1)C2.O=C(O)C(F)(F)F | -11.08
49 | CC(C)Nc1cc(N2CCC(n3cc(C4CCCC4)nn3)CC2)ncn1 | 92.63
50 | N#Cc1cccc(C(=O)N2CCc3ncc(Cn4cccn4)n3CC2)c1 | -16.45
51 | CNC(=O)CN1C(=O)CCC12CCCN(Cc1cccc(F)c1)C2.O=C(O)C(F)(F)F.O=C(O)C(F)(F)F (stereo unspecified) | 0.4911
52 | Cc1nn(C)c(C)c1C(C(=O)O)N1CCc2ccccc2C1 (stereo unspecified) | 39.47
53 | O=S(=O)(c1ccc(Cl)cc1)N1CCN(CCCn2ccnc2)CC1 | -9.759
54 | CC(=O)Nc1ccc2nc(-c3nccn3CCCN(C)C)ccc2c1 | 3.374
55 | CC(C)c1noc(CS(=O)(=O)CC(=O)NCc2ccccc2)n1 | -6.671
56 | Cc1ccc2c(c1)CN(C(=O)C1CCCCC1)C(CN(C)C)CO2.Cl (stereo unspecified) | -7.003
57 | CC(C)N1CCC(C(=O)N2CCCN(c3ccccc3)CC2)CC1 | 106.5
58 | O=C(O)C(F)(F)F.O=S(=O)(Cc1ccccc1)N1CCCn2cnc(CN3CCCC3)c2C1 | -19.91
59 | Cc1ccc(C(CNCc2ncc[nH]2)N2CCOCC2)s1 (stereo unspecified) | -41.63
60 | C/C(=C\c1ccco1)CN(C)C(C)c1ccccn1 (stereo unspecified) | 4.306
61 | CC(=O)NCC(=O)N1CCc2nc(C)nc(C)c2CC1 | -10.4

— ChEMBL document CHEMBL3988442, “University of Dundee, Small-Polar-MMV Screening Library” (2021)
